Results as given in PubChem BioAssay (NCI).
This is part of a sample that, as a whole, favours compounds with a hit. Of some 83,000 tested, about 20% had one in any assay.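 For each line, cells grew in 96-well plates with the test compound present at a single concentration for 48 hours.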 A number with no mark means an inactive call. Calls of active or inactive are those of the source. The calls were made as follows: active = growth percent below 10; inactive = the rest.

Tested on: BT-549 breast
Assay: NCI-60 one-dose screen, 48 h (100 = growth as untreated, 0 = no growth, -100 = all killed)
Conditions: 10 µM unless noted

SMILES | growth
O=C(Nc1nc2ccc([N+](=O)[O-])cc2s1)Nc1ccc(Cl)cc1Cl | 65.3%
CCCCCCCCc1ccc(C(=O)Nc2ccc(C)cc2C(=O)O)cc1 | 104%
CCC(=O)c1cc(C(=O)OC)c2ccc3c4ccccc4ccc3n12 | 112%
CCCCNc1ccc2c3c(cccc13)C(=O)N(NCC(O)COc1ccc3c(C)cc(=O)oc3c1)C2=O (stereo not drawn) | 95.8%
COc1ccc(C(=O)c2cc(C(C)=O)c3c(C)cc(C)cn23)cc1 | 25.4%
O=C(Nc1nc2ccccc2s1)Nc1ccccc1Cl | 129%
O=C1Nc2cc(-c3ccc(NS(=O)(=O)c4ccc(F)c(Cl)c4)cc3)ccc2/C1=C/c1ccc[nH]1 | 19.7%
O=C1CCC(N2C(=O)c3cccc(NCCOCCOCCOCCC(=O)NCCCC(=O)NC(c4ccc5c(c4)OCO5)c4cc(Cl)c5cccnc5c4O)c3C2=O)C(=O)C1 (stereo not drawn) | 11.3%
CN1C(=O)C(O)(CC(=O)c2cc3ccccc3oc2=O)c2ccccc21 (stereo not drawn) | 105%
COc1ccc(Nc2nnc(-c3c[nH]c4ccccc34)o2)cc1 | 77.8%
Cc1cccc(C)c1Nc1nnc(-c2c[nH]c3ccccc23)o1 | 105%
Cc1nn(-c2ccccc2)c2nc(C)n(C(=O)N/N=C/c3cccc([N+](=O)[O-])c3)c(=O)c12 | 155%
COc1c2c(c(Br)c3c1C(CCc1ccccc1)N(C)CC3)OCO2 (stereo not drawn) | 3.17% (active)
CN1CCN(C(=O)Oc2cc3c(c4ccccc24)[C@H](CCl)CN3C(=O)c2cc3cc(OCCCN4CCC4)ccc3[nH]2)[C@H]2CSSC[C@H]21 | -36.8% (active)
Nc1nc(-c2ccccc2)c(N=Nc2ccc(Cl)cc2Cl)s1 | -47.2% (active)

Tested on: MDA-MB-435 melanoma
Assay: as above
Conditions: 10 µM unless noted

SMILES | growth
Fc1cccc(CNc2nc(SCCN3CCOCC3)nc3c2cnn3CC(Cl)c2ccc(Br)cc2)c1 (stereo not drawn) | 10.6%
O=C(Nc1nc2ccc([N+](=O)[O-])cc2s1)Nc1ccc(Cl)cc1Cl | 60.3%
Nc1nnc(CS(=O)(=O)c2ccccc2)s1 | 113%
CCCCCCCCc1ccc(C(=O)Nc2ccc(C)cc2C(=O)O)cc1 | 104%
COc1ccc2c(c1)c(-c1cc(N)n3nc(-c4c[nH]c5ccccc45)cc3n1)cn2C | -74% (active)
Clc1ccc(CNc2nc(SCCN3CCOCC3)nc3c2cnn3CC(Cl)c2ccc(Br)cc2)cc1 (stereo not drawn) | 27.6%
CCC(=O)c1cc(C(=O)OC)c2ccc3c4ccccc4ccc3n12 | 93.6%
Nc1cc(-c2c[nH]c3ccc(Cl)cc23)nc2cc(-c3c[nH]c4ccccc34)nn12 | -51% (active)
CCCCNc1ccc2c3c(cccc13)C(=O)N(NCC(O)COc1ccc3c(C)cc(=O)oc3c1)C2=O (stereo not drawn) | 72.2%
O=C(OCCOCCO)N(c1cccc(Br)c1)c1nc(SCCN2CCOCC2)nc2c1cnn2CC(Cl)c1ccc(Br)cc1 (stereo not drawn) | 9.72% (active)
CCN1C(=O)N(CC)C2NNC(Sc3c(C(=O)O)c4ccccc4n(CC(C)C)c3=O)=NC21 (stereo not drawn) | -51% (active)
CCN1C(=O)N(CC)C2NNC(Sc3c(C(=O)O)c4ccccc4n(CCC(C)C)c3=O)=NC21 (stereo not drawn) | -53.6% (active)
COc1ccc(C(=O)c2cc(C(C)=O)c3c(C)cc(C)cn23)cc1 | 49.1%
O=C(N/N=C/c1ccc(Cl)cc1)c1ccc(OCc2nc3ccc(Cl)cc3[nH]2)cc1 | -15.7% (active)
COC(=O)c1cc(C(=O)C(Br)Br)n2c1ccc1c3ccccc3ccc12 | 79%
O=C(Nc1nc2ccccc2s1)Nc1ccccc1Cl | 100%
Oc1ccc(Cl)c(Nc2ncnc3c2cnn3CC(Cl)c2ccc(Br)cc2)c1 (stereo not drawn) | 57.7%
ClC(Cn1ncc2c(Nc3cccc(Br)c3)nc(SCCN3CCOCC3)nc21)c1ccc(Br)cc1 (stereo not drawn) | -4.97% (active)
Nc1cc(-c2c[nH]c3ccc(F)cc23)nc2cc(-c3c[nH]c4ccccc34)nn12 | 4.81% (active)

SMILES | growth
O=C1Nc2cc(-c3ccc(NS(=O)(=O)c4ccc(F)c(Cl)c4)cc3)ccc2/C1=C/c1ccc[nH]1 | 55.1%
O=C1CCC(N2C(=O)c3cccc(NCCOCCOCCOCCC(=O)NCCCC(=O)NC(c4ccc5c(c4)OCO5)c4cc(Cl)c5cccnc5c4O)c3C2=O)C(=O)C1 (stereo not drawn) | 47.4%
Cn1cc(-c2cc3nc(-c4c[nH]c5ccccc45)cc(N)n3n2)c2ccccc21 | -81.8% (active)
CN1C(=O)C(O)(CC(=O)c2cc3ccccc3oc2=O)c2ccccc21 (stereo not drawn) | 110%
COc1ccc(Nc2nnc(-c3c[nH]c4ccccc34)o2)cc1 | 81.9%
Cc1cccc(C)c1Nc1nnc(-c2c[nH]c3ccccc23)o1 | 103%
Cc1ccc(O)cc1Nc1nc(SCCN2CCOCC2)nc2c1cnn2CC(Cl)c1ccc(Br)cc1 (stereo not drawn) | 12.6%
Fc1ccccc1CNc1nc(SCCN2CCOCC2)nc2c1cnn2CC(Cl)c1ccc(Br)cc1 (stereo not drawn) | 29.6%
COC(=O)c1cc(C(=O)CBr)n2c1ccc1c3ccccc3ccc12 | 74.9%
Oc1ccc(F)c(Nc2nc(SCCN3CCOCC3)nc3c2cnn3CC(Cl)c2ccc(Br)cc2)c1 (stereo not drawn) | 17.8%
COC(=O)c1c(C(=O)OC)c2ccc3c4ccccc4ccc3n2c1C(=O)C(C)Br (stereo not drawn) | 10.3%
Cc1nn(-c2ccccc2)c2nc(C)n(C(=O)N/N=C/c3cccc([N+](=O)[O-])c3)c(=O)c12 | 96.5%
COc1c2c(c(Br)c3c1C(CCc1ccccc1)N(C)CC3)OCO2 (stereo not drawn) | 13.9%
COc1ccc2[nH]cc(-c3cc(N)n4nc(-c5c[nH]c6ccccc56)cc4n3)c2c1 | -79% (active)
CC(C)(C)C(=O)C1CC(C#N)=C2C=Cc3c(ccc4ccccc34)N21 (stereo not drawn) | 97.9%
Oc1ccc(Cl)c(Nc2nc(SCCN3CCOCC3)nc3c2cnn3CC(Cl)c2ccc(Br)cc2)c1 (stereo not drawn) | 12%
Fc1ccc(F)c(CNc2nc(SCCN3CCOCC3)nc3c2cnn3CC(Cl)c2ccc(Br)cc2)c1 (stereo not drawn) | -13.3% (active)
CN1CCN(C(=O)Oc2cc3c(c4ccccc24)[C@H](CCl)CN3C(=O)c2cc3cc(OCCCN4CCC4)ccc3[nH]2)[C@H]2CSSC[C@H]21 | -70.2% (active)
Nc1nc(-c2ccccc2)c(N=Nc2ccc(Cl)cc2Cl)s1 | -51.7% (active)
